Measured values: PMC4336329 (PLoS ONE, 2015)
The campaign covered roughly 310,000 compounds. About 14,000 (4.5%) showed an effect of 50% or more. The effect is printed as a negative number. The entries come from a sample that favours strong results as a whole.

target: human ether-à-go-go-related gene (hERG) potassium channel (human, UniProt Q12809); test: primary screen, population patch clamp on CHO cells stably expressing hERG; higher = less effect of the substance
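Further: peak tail current of the secondary pulse compared with the same well before compound.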

human ether-à-go-go-related gene (hERG) potassium channel, sequence (Q12809 whole entry, looked up): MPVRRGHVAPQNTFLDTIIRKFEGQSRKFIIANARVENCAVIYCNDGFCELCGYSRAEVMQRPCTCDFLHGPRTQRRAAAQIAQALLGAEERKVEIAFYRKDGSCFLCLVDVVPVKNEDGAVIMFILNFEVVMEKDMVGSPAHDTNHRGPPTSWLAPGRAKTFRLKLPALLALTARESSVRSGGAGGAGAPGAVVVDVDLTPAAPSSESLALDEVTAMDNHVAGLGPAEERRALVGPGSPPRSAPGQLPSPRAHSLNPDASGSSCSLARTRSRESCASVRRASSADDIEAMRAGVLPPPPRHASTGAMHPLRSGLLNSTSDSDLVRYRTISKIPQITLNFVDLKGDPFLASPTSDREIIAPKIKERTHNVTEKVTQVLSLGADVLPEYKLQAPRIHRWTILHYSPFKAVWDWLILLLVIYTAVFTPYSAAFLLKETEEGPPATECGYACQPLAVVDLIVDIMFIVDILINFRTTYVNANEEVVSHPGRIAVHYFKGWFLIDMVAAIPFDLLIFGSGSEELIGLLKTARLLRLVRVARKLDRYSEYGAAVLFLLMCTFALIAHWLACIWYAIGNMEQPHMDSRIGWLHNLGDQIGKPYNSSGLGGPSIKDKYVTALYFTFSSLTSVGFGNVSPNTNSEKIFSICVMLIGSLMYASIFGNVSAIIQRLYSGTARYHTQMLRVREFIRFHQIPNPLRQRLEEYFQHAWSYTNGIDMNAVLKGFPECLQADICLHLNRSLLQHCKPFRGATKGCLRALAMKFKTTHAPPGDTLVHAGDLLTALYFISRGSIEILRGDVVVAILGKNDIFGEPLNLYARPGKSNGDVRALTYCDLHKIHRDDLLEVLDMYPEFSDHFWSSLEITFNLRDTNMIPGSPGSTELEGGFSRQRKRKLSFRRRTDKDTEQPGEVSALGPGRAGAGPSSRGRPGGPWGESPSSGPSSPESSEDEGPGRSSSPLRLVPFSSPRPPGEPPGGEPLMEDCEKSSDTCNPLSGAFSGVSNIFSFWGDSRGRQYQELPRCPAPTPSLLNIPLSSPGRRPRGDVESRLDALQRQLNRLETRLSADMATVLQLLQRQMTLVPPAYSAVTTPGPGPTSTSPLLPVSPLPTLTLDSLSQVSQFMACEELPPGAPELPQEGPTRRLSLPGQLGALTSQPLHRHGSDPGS

Compound	hERG current change (%, negative = inhibition) at 10uM
Cc1cc(N2CCN(S(=O)(=O)c3ccc(Cl)c(Cl)c3)CC2)c2ccccc2n1	-45.3%
NC(=S)N/N=C/c1ccc(C23CC4CC(CC(C4)C2)C3)cc1	23.2%
O=C(c1ccc(Br)o1)N1CCN(c2ccc(F)cc2)CC1	-45.6%
COc1cccc(OC)c1OCCN1CCCC1	15.8%
Cn1c(SCCOc2ccccc2Cl)nnc1-c1cccs1	-35%
CN1C2CCC1CC(NC(=O)c1cc(Cl)cc3[nH]cnc13)C2 (stereo not shown)	4.12%
Cc1cc(N2CCc3ccccc32)n2ncnc2n1	-0.558%
CC(=O)NC1=NN(C(C)=O)C(C)(CS(=O)(=O)c2ccc3ccccc3c2)S1 (stereo not shown)	-0.325%
CCN(CC)CCCOC(=O)C(OC(C)C)(c1ccccc1)c1ccccc1.Cl	-31.9%
Cc1ccc(C2(CCNCc3ccc(N(C)C)cc3)CCOC(C(C)C)C2)cc1 (stereo not shown)	-64.1%
Cc1ccc(NC2CCCN(C(=O)c3ccoc3C)C2)cc1C (stereo not shown)	-1.68%
Cc1ccc(NC(=O)CC2C(=O)NCCN2C(=O)c2ccc(F)cc2)cc1 (stereo not shown)	-26.3%
COC(=O)CCSc1cc([N+](=O)[O-])cc2c1c(C1OCCS1)nn2-c1ccccc1 (stereo not shown)	3.61%
Cc1ccc(S(=O)(=O)N(C)c2c(C)ccc(S(=O)(=O)N3CCN(C=O)CC3)c2C)cc1	-42.8%
Cc1cc(C)n(CCC(=O)Nc2cccc(F)c2)n1	5.83%
O=C(NCc1ccccc1)C1=C[C@H](c2coc3ccccc3c2=O)C[C@H](OCc2ccc(CO)cc2)O1	-38.1%
O=C(O)/C=C/C(=O)NNC(=O)c1ccccc1Br	2.8%
CC(=O)c1ccc(S(=O)(=O)Nc2cc3c(cc2C(C)=O)OCO3)cc1	21.2%
CN(C)C1(CNC(=O)c2cccc(S(=O)(=O)Nc3ccc(Br)cc3)c2)CCCCC1	-66.7%
O=C(COc1ccccc1)N(Cc1cccs1)C1CCS(=O)(=O)C1 (stereo not shown)	-17.4%
COc1cc(C(=O)NCC(=O)OCC(=O)N2CCc3ccccc32)cc(OC)c1OC	3.43%
O=S(=O)(/C=C/c1ccccc1)N1CCN(c2nc(-c3cccnc3)nc3ccccc23)CC1	-23.6%

Compound	hERG current change (%, negative = inhibition) at 10uM
O=C(Nc1ccccn1)c1cccc(S(=O)(=O)N2CCCC2)c1	9.44%
Cc1ccc(N2C(=O)C3C4CC(=O)C(c5ccccc54)C3C2=O)cc1C (stereo not shown)	-12.3%
COc1ccc(N=C2SC(C(=O)O)CC(=O)N2C)cc1 (stereo not shown)	1.4%
OCCC1CN(Cc2cccc3nonc23)CCN1C1CCCCC1 (stereo not shown)	-5.74%
C=C(C)CN1CC[C@]23c4c5ccc(O)c4O[C@H]2c2[nH]c4ccccc4c2C[C@@]3(O)C1C5.Cl.O	4.9%
CCCCN(C)CCNC(=O)CN1C(=O)CSc2ccc(S(=O)(=O)N3CCCCC3)cc21	-50.6%
CC(C)Oc1ccc(C(CC(=O)NCCCN(C)C)c2ccc(F)cc2)cc1 (stereo not shown)	-57.1%
COc1ccccc1S(=O)(=O)Cc1ccc(C(=O)NCc2ccco2)o1	-33.5%
COc1cccc(C(=O)N2CCN=C2SCc2cccnc2)c1OC	4.44%
CC(C)(C)NC(=S)NNC(=O)[C@H]1C[C@@H]1c1ccccc1	11%
CCOC(=O)C1=C(c2ccccc2)NC(=S)NC1c1ccc(Cl)cc1 (stereo not shown)	0.162%
COc1ccc(-c2c[n+](CC(=O)OC3CC(C)CCC3C(C)C)c3n2CCC3)cc1.[Cl-] (stereo not shown)	-69.3%
Cc1ccc(C)c(Cn2c(=O)n(CCCC(=O)NCc3ccco3)c(=O)c3ccccc32)c1	0.892%
CN(C)/C=C1\NC(=S)N(c2ccccc2)C1=O	28.4%
N#CCCn1cc(C(=O)Nc2ccccc2Cl)c(-c2ccc([N+](=O)[O-])cc2)n1	-64.4%
Cc1ccc2[nH]c(=O)c3cc(C(=O)NCC4CCCO4)sc3c2c1 (stereo not shown)	-3.5%
CCOC(=O)CN1N=C(c2ccc(C)cc2)CCC1=O	-47.2%
Cc1ccc2nc(N(CCCN(C)C)C(=O)c3ccc4ncsc4c3)sc2c1	-61.4%
Cc1cccc(CN2CCN(CCCc3ccccc3)CC2)c1.O=C(O)C(=O)O	-75.4%
CC(c1ccccc1)n1c(-c2ccc(Cl)cc2)n[nH]c1=S (stereo not shown)	13.9%
Cc1cccc(-n2ccnc2CN2CCC(CO)(Cc3ccccc3)CC2)c1	-50.1%
COCCCN1CC(=O)N2C(c3cccc(OC)c3)c3[nH]c4ccccc4c3C[C@H]2C1=O (stereo partly shown)	-14.3%

Compound	hERG current change (%, negative = inhibition) at 10uM
Cc1ccnc(SCc2cc(=O)c(OC(=O)c3ccc(S(=O)(=O)N(C)C)cc3)co2)n1	-36.4%
CCN1CCN(C(=S)c2ccc(OC)cc2)CC1	-64.8%
O=C(NCCc1ccccc1Cl)c1cc(COc2ccc(F)cc2F)on1	7.59%
O=C(c1ccc(Br)o1)N1CCN(c2ccccn2)CC1	-19.3%
O=C(COC(=O)c1cccc(S(=O)(=O)N2CCOCC2)c1)Nc1ccc(Cl)cn1	-61.1%
CC1(c2ccccc2)NC(=O)N(CC(=O)N2CCN(S(=O)(=O)c3cccc([N+](=O)[O-])c3)CC2)C1=O (stereo not shown)	5.57%
CCCOc1ccc(/C=N\NC(=O)CCc2n[nH]c(=O)[nH]c2=O)cc1OC	2.51%
Cc1cc(Cl)ccc1OCC(=O)N1CCCCC1	-0.846%
O=C(O)C(=O)O.OC(COCc1cccs1)CN1CCN(c2cccc(Cl)c2)CC1 (stereo not shown)	-63.8%
CCOc1ccccc1OCCCC(=O)N(CC)CC(=O)Nc1c(F)cccc1F	-1.78%
Cc1ccc2nc(SCC(=O)Nc3cc([N+](=O)[O-])ccc3F)[nH]c2c1	-57.4%
COc1cc(OC)cc(C(=O)OCC(=O)c2cc(C)n(CC3CCCO3)c2C)c1 (stereo not shown)	-39%
COC(=O)CCCC(=O)N1CCC(CCC(=O)NC2CC2)CC1	16.6%
COc1ccccc1-c1nnc2sc(COc3ccccc3)nn12	-2.14%
Nn1c(SCc2ccc([N+](=O)[O-])cc2)nc2ccccc2c1=O	17.8%
Cc1ccc(S(=O)(=O)N2CCN(c3ccc([N+](=O)[O-])c4cccnc34)CC2)cc1	-9.52%
O=C(CSc1nnc(-c2ccccc2Br)o1)Nc1cccc2ccccc12	5.79%
COc1ccc(C(=O)[C@H]2[C@H]3C(=O)N(c4ccccc4)C(=O)[C@H]3C3C=CC=NN32)cc1 (stereo partly shown)	4.94%
CCOC(=O)c1c(N)n(Cc2ccco2)c2nc3ccccc3nc12	-61.9%
O=C(Nc1ccc2nc(-c3ccccn3)c(-c3ccccn3)nc2c1)N1CCOCC1	5.82%
N#Cc1ccccc1OCCCNC1CCCC1.O=C(O)C(=O)O	-11.5%
O=C(Nc1cccc(Cl)c1N1CCOCC1)c1cc([N+](=O)[O-])ccc1N1CCOCC1	-21.1%

Compound	hERG current change (%, negative = inhibition) at 10uM
CC(=O)NC(Cc1cc(C)ccc1C)C(=O)N1CCN(C(=O)c2ccc([N+](=O)[O-])cc2)CC1 (stereo not shown)	-30.2%
COc1ccc(CC(=O)Nc2ccc(-c3nnc(-c4ccc(C)cc4)o3)cc2)cc1	19.1%
CC(C)CCN1CCN(Cc2cccs2)CC1CCO (stereo not shown)	-10.7%
CN1CCN(CCC(=O)Nc2cccc(Br)c2)CC1	-19%
CCOc1ccc(N2C(=O)C3C(c4ccc(O)cc4)NC(CCSC)(C(=O)OC)C3C2=O)cc1 (stereo not shown)	-12.3%
Cc1ccccc1-c1cc(C(=O)NCc2cccs2)nn1CC1CC(c2cccc([N+](=O)[O-])c2)=NO1 (stereo not shown)	4.08%
Cc1ccc(C)c(-c2cc(C(=O)Nc3cccc(C(=O)O)c3)c3ccccc3n2)c1	20.3%
COc1ccc(/C=N/Nc2nc3ccccc3[nH]2)cc1OC	-21.8%
Cc1nc2ccccc2c2c1CC(C(C)(Cl)Br)O2 (stereo not shown)	-61.6%
CC(C)N1CCN(Cc2ccc3c(c2)OCCO3)CC1CCO (stereo not shown)	3.63%
O=C(Cc1ccccc1)Nc1ccc(NC(=O)c2ccc(Br)cc2)cc1	15.4%
Clc1ccc(-c2ccn[nH]2)cc1	3.54%
O=C(CC(Cc1ccccc1)C(=O)O)Nc1ccccc1 (stereo not shown)	25.2%
COc1cccc(CC2(CO)CCN(Cc3ccc4cccc(F)c4n3)CC2)c1	-64.4%
O=c1c2ccccc2nc(/C=C/c2ccc([N+](=O)[O-])cc2)n1CCCO	-57.4%
COc1ccc(C(=O)Nc2ccc(S(=O)(=O)N3CCCCC3C)cc2)c(OC)c1OC (stereo not shown)	-6.46%
CCN(CC)S(=O)(=O)c1cccc(C(=O)N/N=C/c2ccc(O)c(O)c2O)c1	11.4%
COc1cc2c(cc1OC)C1(CCCC1)CNC2C.Cl (stereo not shown)	-3.04%
CCOC(=O)C1(Cc2cccc(F)c2)CCN(C2CCOCC2)CC1	-63.5%
